From PubChem
Compounds with a hit are over-represented: about 15% of the library has one in this group of screens.
HCV inhibitor: inhibitors of hepatitis C virus infection | AID 651820 | Potency, µM (titrated, usually from 41.8 µM), for inactives: at the top dose activity change, negative = inhibition, actives largely listed as inhibitors | Huh7.5.1 HCVcc-Cre infection, luciferase reporter, 44 h | 340,000 tested, 3.4% active; also: potency is read from the fitted curve at half-maximal effect; % is scaled to controls: 0 for no effect and ±100 for the full control effect
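Cells seeded at 1,000/well and cultured 4 h, then compounds added followed by HCVcc-Cre virus (~0.5 moi). After 44 h further culture, luciferase substrate was added, plates held 15 min at room temperature, and luminescence read for 15 sec.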
SARS PLP yeast: blocks SARS-CoV papain-like protease in a yeast assay; S. cerevisiae expressing SARS-CoV PLpro, growth rescue; 330,000 tested, 0.19% active; Potency, µM (doses to about 32.9 µM), inactives show at the highest dose activity, positive = growth rescue, hits mostly activators; calls by dose curve; also: potency is read from the fitted curve at half-maximal effect; 0% is about no effect; nearly all actives have a fitted effect of over 55% in size
Pf growth 96h: P. falciparum growth inhibition at 96 hours; P. falciparum luciferase reporter growth, 96 h; Potency, µM (highest dose often 28.7 µM), for inactives: at the highest dose activity change, negative = inhibition, most hits filed as inhibitors; 320,000 tested, 6.9% active; also: potency is read from the fitted curve at half-maximal effect; % is scaled to controls: 0 for no effect and ±100 for the full control effect
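Plates of compound plus infected erythrocytes (2% hematocrit, 0.05% parasitemia final) incubate 96 hours, 37 C, 5% CO2. Detection reagent added; reduced luminescence from the parasites' luciferase reporter flags inhibition.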
Pf growth 48h: inhibits P. falciparum growth in the first generation, 48 h; Potency, µM (doses to about 28.7 µM), for the others: top-dose activity change, negative = inhibition, actives largely listed as inhibitors; 310,000 tested, 5.9% active; P. falciparum luciferase growth in erythrocytes, 48 h; also: potency is read from the fitted curve at half-maximal effect; % is scaled to controls: 0 for no effect and ±100 for the full control effect
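Compounds are pin-transferred into medium, infected erythrocytes (2% hematocrit, 0.1% parasitemia final) are added, and plates sit one parasite generation at 37 C in 5% CO2. Detection reagent is then added and luminescence measured.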
HCMV inh: inhibitors of human cytomegalovirus; HFF cells, HCMV-luciferase reporter, 72 h; hits give low values; activity change, negative = inhibition, % at 57.5 µM; 410,000 tested, 4.5% active; in the data active = activity change below about -60%; inconclusive = no clear call, values can overlap the other calls; inactive = above about -39%; also: % is scaled to controls: 0 for no effect and ±100 for the full control effect
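Two-dose cell screen: HFF monolayers treated with compounds and infected with luciferase-expressing HCMV at 1 PFU/cell, 72 h at 37C, then lysed for luciferase measurement.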
Sm TGR block: blocks Schistosoma mansoni thioredoxin glutathione reductase; Q962Y6; purified TGR, DTNB reduction, TNB absorbance 405 nm; Potency, µM (series often up to 114 µM), for the others: at the top dose activity change, negative = inhibition, hits mostly inhibitors; 360,000 tested, 3% active; AID 485364; also: potency is read from the fitted curve at half-maximal effect; % is scaled to controls: 0 for no effect and ±100 for the full control effect; nearly all actives have a fitted effect of over 60% in size
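TGR 20 nM + NADPH 100 uM (dispensed conc.), cpd preinc 15 min RT; start with NADPH (500 uM addition) then DTNB (15 mM addition). Kinetic TNB absorbance, 405 nm filter. Four-parameter Hill fit across titration.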
An asterisk follows results filed as active; u = inconclusive; x = no result shown. Unless noted, calls follow the shape of the dose curve; as a rule, active = well fitted curve in the direction sought with a large enough effect; inconclusive = small, poorly fitted or top-dose-only effect, or another doubt; inactive = no such curve, though single readings can be large; an effect the other way counts as inactive or inconclusive.

SMILES	HCV inhibitor	SARS PLP yeast	Pf growth 96h	Pf growth 48h	HCMV inh	Sm TGR block
COc1ccccc1Nc1nccc(N(C)C)c1C#N	24%	0%	u	0%	-25	16%
CC1(C)C(=O)C=C(N2CCCCC2)c2ccccc21	x	x	x	x	-27	x
CCCNC(=O)C1(CC2CC(c3ccccc3)=NO2)CCN(C(=O)C2(C)CC2)CC1 (stereo unspecified)	10%	x	x	x	0	x
O=C(CN1CCN(C(=O)C2COc3ccccc3O2)CC1)Nc1ccccc1 (stereo unspecified)	-4%	2%	6%	11%	1	0%
O=C(NCCc1nc2ccccc2[nH]1)c1cc([N+](=O)[O-])cc([N+](=O)[O-])c1	-6%	23%	u	4.7µM*	-34	-11%
CCc1ccc2[nH]c(=O)c(CN(Cc3ccccc3)Cc3nnnn3Cc3ccco3)cc2c1	u	1%	8%	9.3µM*	-19	u
CCC1CCCCN1C(=O)CCn1c(=O)oc2ccccc21 (stereo unspecified)	12%	x	x	x	5	x
CCC(C)(C(=O)NC1CCCC1)N(Cc1ccco1)C(=O)c1ccc2c(c1)OCO2 (stereo unspecified)	u	-2%	u	0%	26	4%
O=C(NCc1ccc(Cl)cc1)c1ccc2c(=O)n(CC3CCCO3)c(=S)[nH]c2c1 (stereo unspecified)	u	1%	12µM*	-29%	u	13%
Cc1ccc(S(=O)(=O)N2CN(Cc3ccco3)c3nc4ccccc4nc32)cc1C	u	0%	u	88%	32	u
CC(C)(C)OC(=O)N1CCC(NC(=O)c2nc[nH]c2C(=O)NC2CCN(C(=O)OC(C)(C)C)CC2)CC1	7%	0%	3.7µM*	3.7µM*	22	-9%
CCc1ccccc1NC(=O)N1CC(CC)Oc2ccc(Cl)cc21 (stereo unspecified)	x	x	x	x	-61*	-2%
O=S(=O)(CCN1C=CC(C(F)(F)F)=NCC1)c1ccc(Cl)cc1Cl	3%	-1%	8%	-15%	-21	25µM*
O=C(c1ccco1)N1CCN(c2nc3ccccc3n3nnnc23)CC1	-3%	-14%	u	-25%	-28	-24%
COc1ccccc1N(CC(=O)N1CCCC1)S(=O)(=O)c1ccc(C)cc1	3%	-2%	29%	-11%	-29	2%
Cc1c(C(=O)N2CCCCC2)oc2ccc(Br)cc12	22µM*	-5%	108%	75%	16	-8%
Cc1ccc(N(CC2CO2)S(=O)(=O)c2ccccc2[N+](=O)[O-])cc1 (stereo unspecified)	7%	-1%	32%	15%	-22	-27%
CCCCOCP(=O)(CC)COCCCC	18%	-21%	-12%	x	25	-6%
CCOc1ccccc1NC(=O)Cn1nnc(C(=O)NCc2ccco2)c1N	-49%	1%	x	15%	-90*	-9%
CC(C)(C)C(=O)OCc1nc(-c2ccc(F)cc2)cs1	-16%	0%	-3%	139%	2	1%
Cc1ccc(NC(=O)N2CCN(c3cc(-c4noc(C)n4)ccc3C)CC2)c(C)c1	x	x	x	x	8	10%
CN(C)S(=O)(=O)c1ccc(NC(=O)CCCNC(=O)c2ccc(Cl)cc2)cc1	0%	1%	27%	23%	-39	-17%
COc1ccc(Cl)cc1C(=O)Nc1ccc(-c2nnc3n2CCCCC3)cc1	x	x	x	x	-21	6%
CC(=O)OC(C)[C@H]1CC[C@H]2[C@@H]3CC[C@H]4C[C@@H](OC(C)=O)CC[C@]4(C)C3=CC[C@]12C (stereo partly specified)	11%	0%	57%	u	-14	2%
COc1ccc(Cl)cc1NC(=O)CCCS(=O)(=O)c1nc(-c2ccc(OC)c(OC)c2)cc(C(F)(F)F)n1	x	x	x	x	-99*	-9%
SMILES	HCV inhibitor	SARS PLP yeast	Pf growth 96h	Pf growth 48h	HCMV inh	Sm TGR block
COc1cc(OC)c(NC(=O)C(CC(C)C)N2Cc3ccccc3C2=O)cc1Cl (stereo unspecified)	x	x	x	x	-65*	-1%
COc1cc(CN2CCNC(=O)C2CC(=O)NC2CCC2)cc(OC)c1 (stereo unspecified)	2%	-2%	u	9%	-16	u
COc1ccc(Cl)cc1NC(=O)CN1CCc2ccccc21	u	-2%	25%	5%	-23	-5%
COC(=O)C1=C(O)/C(=C/c2ccc(OCC(=O)Nc3ccc(OC)cc3)cc2)N=C1C	x	x	x	x	13	x
N#CCCN(C(=O)COC(=O)c1ccc(Cl)nc1)c1ccc2c(c1)OCCO2	x	x	x	x	18	x
CCN(CC)c1ccc(-c2nnc(SCC(=O)N(CCOC)c3c(N)n(CC(C)C)c(=O)[nH]c3=O)o2)cc1	-18%	-1%	u	1.7µM*	-20	-5%
Cc1cccc(NC(=O)CN2CCC(NC(=O)C3CCCCC3)CC2)c1C	-1%	13%	4.1µM*	6%	-20	7%
CN(C(=O)CCc1nc(-c2ccccc2F)no1)c1ccc(Cl)cc1	x	x	x	x	-8	-4%
CCN1CCN(C(=O)C2CCN(S(=O)(=O)c3ccc4c(c3)NC(=O)C(C)S4)CC2)CC1 (stereo unspecified)	5%	2%	2.9µM*	u	-24	0%
O=C(Nc1ccc(F)cc1)N(Cc1ccco1)Cc1cc2cc3c(cc2[nH]c1=O)OCO3	-25%	2%	u	10µM*	u	0%
Cc1ccc(S(=O)(=O)NNc2ccccc2)c(C)c1	3%	-56%	-10%	12%	57	40µM*
CCS(=O)(=O)N1CC2(C1)CN(S(=O)(=O)c1cccc(OC)c1)[C@@H](CO)c1[nH]c3cc(OC)ccc3c12	x	x	x	x	-4	x
CN1CCc2ccccc2Cc2[nH]c3ccccc3c2CC1	-17%	x	6.6µM*	8.3µM*	2	-31%
CC(C)CCNC(=O)CSCc1cnn(-c2ccccc2)c1-n1cccc1	x	x	x	x	u	0%
Cc1cc(=O)[nH]c(SCC(=O)c2ccc(O)c(O)c2)n1	12%	-14%	u	u	20	18µM*
COC(=O)CN(c1ccc(C(C)C)cc1)S(=O)(=O)c1c(C)[nH]c(=O)[nH]c1=O	-1%	-5%	9.3µM*	x	u	-16%
Cc1cccc(-c2cc3nc4c(c(N5CCCC(O)C5)n3n2)CCC4)c1 (stereo unspecified)	7.1µM*	-45%	-31%	6.6µM*	-26	31%
N=c1c2c(n(Cc3ccc(Br)cc3)c3c1CCC3)CCCC2	u	-35%	0.033µM*	0.093µM*	-95*	-7%
